# From the supplement of paper PMC10105736
# Values without a mark were called inactive.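 Rule for the calls: active = MAPPIT score above the 99th percentile of random reference set scores in the same batch; inactive = at or below it.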
# B1: Rsf1 (protein)
# chain: MGDQRGTRVYVGNLTDKVKKDDLEGEFTKYGKLNSVWIAFNPPGFAFVEFEHRDDAEKACDILNGSELLGSQLRVEISKGRPRQGRRGGPMDRGGRRGDFGRHSITSGGSGGGGFRQRGSSGSSSRHTERGYSSGRSGASSYNGREGGGSGFNRREVYGGGRDSSRYSSGSSASYGRTGGQSAGRFRSRSPVGNHRF
# B2: Phb1 (protein)
# chain: MAAQFFNRIGQMGLGVAVLGGVVNSALYNVEGGHRAVIFDRFTGIKENVVGEGTHFFIPWVQRPIIFDIRSQPRNVPVITGSKDLQNVNITLRILYRPIPDQLPKIYTILGQDYDERVLPSIAPEVLKAVVAQFDAGELITQREMVSQRVSQELTVRAKQFGFILDDISLTHLTFGREFTLAVEMKQVAQQEAEKARFVVEKAEQQKLASIISAEGDAEAAGLLAKSFGEAGDGLVELRRIEAAEDIAYQLSRSRGVAYLPSGQSTLLNLPSTIAQ
# B3: Nplp2 (protein)
# chain: MAKLAICILVFALFALALSARVPREESNPAQEFLTKAQGDFNEFIEKLKALDAKKVEGLFKDGLNTVQEGLQKLNETFLQAPAAST
# B4: E(spl)m4-BFM (protein)
# chain: MCQNKINTNNTMTIKSNKKLSYSVKKLLQKIFKQQQRVEEEQNLKNALKANSLESLESMENSRNADLESASICASLESCENEANERLSQSCEIEDYDFEQLPTVPVHFVRTAHGTFFWTAVSDLPADNDLVEPLYCSTSNAIAIPQDRWVQA
# B5: Lap1 (protein)
# chain: MPLLSKCFPCFKFKREEVIDKLDYSNTPLTDFPEVWQHERTLEELYLSTTRLQALPPQLFYCQGLRVLHVNSNNLESIPQAIGSLRQLQHLDLNRNLIVNVPEEIKSCKHLTHLDLSCNSLQRLPDAITSLISLQELLLNETYLEFLPANFGRLVNLRILELRLNNLMTLPKSMVRLINLQRLDIGGNEFTELPEVVGELKSLRELWIDFNQIRRVSANIGKLRDLQHFEANGNLLDTLPSELSNWRNVEVLSICSNSLEAFPFSVGMLKSLVTFKCESNGLTELPDSISYLEQLEELVLSHNKLIRLPSTIGMLRSLRFLFADDNQLRQLPDELCSCQQLSVLSVANNQLSALPQNIGNLSKMKVLNVVNNYINALPVSMLNLVNLTSMWLSDNQSQPLVPLQYLDASTKTQLTCFMLPQVTFKMNSIQAQQQAQEQYEFVYANQQQPHASPSRRICFAEEATILSNAKAQPAPNYPSFVAAPPTPTPDQMAGSVRLMRSPTPYPKELRQMSKYVRQAQAATSSANASEVREARVVTNGQIHCDSNNANQDVVDQATTSAIYGIAPETTHIYGVYQQPQQMAHPVPTQEYYGLPLVNYEAHYQQLYVEANTPLPTTHLNGDQDYELQPLQQQPMQQQALPTPRLEPPPYHIARVYTKKTPEDLNLYESMRQRKQQQQLQEQTIYQDALNSNSNFKTTAIGAQDVEESVDQLDYQNNISNNLEPNPEEEDQELDDTMSQHSLNSTATNNTSKASHKKSTWIFGVHKNPTVKQVTLKWENSIGFDIAELLNQVGIFVSSITPNTNAARLLNLNDKLLEIDGYDLTNANLSDAKRVLLNCGTVMNIMLSRK
# B6: Lip3 (protein)
# chain: MTRGALKVTILLVGLGLVLAGSRPISDCGERIEDDGYPMERHEVVTSDNYILTMHRIPYSPKTGESSNRPVAFLMHGMLSSSSDWVLMGPERSLAYMLADAGYDVWMGNARGNTYSKAHKYWPTYWQIFWNFSWNEIGMYDVPAMIDYVLAKTGQQQVQYVGHSQGTTVYLVMVSERPEYNDKIKSAHLLGPAAYMGNMKSPLTRAFAPILGQPNAIVEVCGSMEFMPSNKFKQDLGIEMCQATSPYADMCANEIFLIGGYDTEQLDYELLEHIKATSPAGASVNQNLHFCQEYNSGKFRKFDYTALRNPYEYGSYFPPDYKLKNAKAPVLLYYGANDWMCDVSDVRKLRDELPNMALDYLVPFEKWAHLDFIWGTEARKYVYDEVLKQMQSYE
# B7: Cyp12a4 (protein)
# chain: MLKVRSALSLIQSQKATLSLATQKRWQTNVATAEAREDSEWLQAKPFEQIPRLNMWALSMKMSMPGGKYKNMELMEMFEAMRQDYGDIFFMPGIMGNPPFLSTHNPQDFEVVFRNEGVWPNRPGNYTLLYHREEYRKDFYQGVMGVIPTQGKPWGDFRTVVNPVLMQPKNVRLYYKKMSQVNQEFVQRILELRDPDTLEAPDDFIDTINRWTLESVSVVALDKQLGLLKNSNKESEALKLFHYLDEFFIVSIDLEMKPSPWRYIKTPKLKRLMRALDGIQEVTLAYVDEAIERLDKEAKEGVVRPENEQSVLEKLLKVDRKVATVMAMDMLMAGVDTTSSTFTALLLCLAKNPEKQARLREEVMKVLPNKNSEFTEASMKNVPYLRACIKESQRLHPLIVGNARVLARDAVLSGYRVPAGTYVNIVPLNALTRDEYFPQASEFLPERWLRSPKDSESKCPANELKSTNPFVFLPFGFGPRMCVGKRIVEMELELGTARLIRNFNVEFNYPTENAFRSALINLPNIPLKFKFIDLPN
# B8: eEF1gamma (protein)
# chain: MVKGTLYTYPENFRAYKALIAAQYSGAQVKVADNFKFGETNKSAEFLKKFPGGKVPAFETAEGQYLSESNAIAYLLANEQLRGGKCPFVQAQVQQWISFADNEIVPASCAWVFPLLGILPQQKNSTAKQEAEAVLQQLNQKLQDATFLAGERITLADIVVFSSLLHLYEYVLEPSVRSAFGNVNRWFVTILNQKQVQAVVKDYKLCEKALVFDPKKYAEFQAKTGAAKPQQQAQQQKQEKKPKEKKEAPKKAAEPAEELDAADEALAAEPKSKDPFDALPKGTFNFDDFKRVYSNEDEAKSIPYFFDKFDAENYSIWFGEYKYNEELSKVFMSCNLITGMFQRLDKMRKAAFASVCLFGEDGNSTISGIWVWRGQDLAFTLSPDWQIDYEVYDWKKLDAKSEETKKLVTQYFSWSGTDKDGRKFNQGKIFK
# What was measured:
# Experiment in all cases: MAPPIT interaction score (arbitrary units); higher = stronger binary interaction signal, active = hit call of the paper
# Rbp1 = settings: MAPPIT configuration: N-N; pair source set: Finley_Y2H
# Rab26 = settings: MAPPIT configuration: N-N; pair source set: Lit-BS-16
# RIC-3 = settings: MAPPIT configuration: N-C; pair source set: screen_3
# Sod3 = settings: MAPPIT configuration: N-C; pair source set: screen_4
# RFeSP = settings: MAPPIT configuration: N-N; pair source set: RRS
# RpL12 = settings: MAPPIT configuration: N-N; pair source set: Lit-BS-16
# RPA2 = settings: MAPPIT configuration: N-N; pair source set: Finley_Y2H
# ScsbetaG = settings: MAPPIT configuration: N-N; pair source set: Finley_Y2H
# RpL37A = settings: MAPPIT configuration: N-N; pair source set: Curagen_high_conf
# Rgk3 = settings: MAPPIT configuration: N-N; pair source set: Curagen_low_conf
# 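Note: HEK293T cells with Epo stimulation, STAT-responsive firefly luciferase reporter, fold induction versus unstimulated cells divided by the larger fold induction of two negative controls lacking either bait or prey.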
binder,measurement,setting,value
B1,MAPPIT interaction score,Rbp1,0.372
B2,MAPPIT interaction score,Rab26,0.345
B3,MAPPIT interaction score,RIC-3,0.0485
same,MAPPIT interaction score,Sod3,2.23
B4,MAPPIT interaction score,RFeSP,0.268
B5,MAPPIT interaction score,RpL12,-0.0144
B6,MAPPIT interaction score,RPA2,0.346
same,MAPPIT interaction score,ScsbetaG,1.35
B7,MAPPIT interaction score,RpL37A,-0.0129
B8,MAPPIT interaction score,Rgk3,-0.0165
